# Sfp PPTase inh – inhibitors of Bacillus subtilis Sfp phosphopantetheinyl transferase. Q9F4F7. hit rate 3.5% among 310,000. Potency, µM, without a hit: largest response in the series, negative = inhibition, most hits filed as inhibitors. Biochemical Sfp PPTase activity, qHTS. AID 1490;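 further: the enzyme is Sfp with the accession as filed and its product quenches rhodamine fluorescence; 0% = enzyme reaction without inhibitor and -100% = no enzyme wells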
#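 Step 1, compound plus 15 nM Sfp-PPTase, 15 min, room temperature. Step 2, add rhodamine-CoA (5 uM) and BHQ-2-YbbR (12.5 uM). Step 3, read 525/598 nm fluorescence at 0 and 30 min.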
# G9a block – G9a (human) methyltransferase inhibition | Q96KQ7 | G9a H3K9 monomethylation, AlphaScreen, 2 h | Potency, µM (series often up to 102 µM), without a hit: at the highest dose activity, negative = inhibition, most hits filed as inhibitors | hit rate 8.8% among 350,000 | AID 504332; further: on the % scale 0 is the no-effect control and ±100 the full control effect; nearly all actives have a fitted effect of over 75% in size
# Target sequence (Q96KQ7 913-1193 limits assumed): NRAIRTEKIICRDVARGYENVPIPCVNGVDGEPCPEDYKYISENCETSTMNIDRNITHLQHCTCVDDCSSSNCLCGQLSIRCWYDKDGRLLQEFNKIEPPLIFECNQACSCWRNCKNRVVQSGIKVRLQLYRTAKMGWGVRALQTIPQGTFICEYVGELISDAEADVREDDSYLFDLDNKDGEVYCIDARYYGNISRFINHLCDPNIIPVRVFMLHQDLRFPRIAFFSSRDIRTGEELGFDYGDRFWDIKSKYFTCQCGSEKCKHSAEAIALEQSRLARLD
#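 Enzyme 20 nM + cpd, 15 min RT; add b-H3K9 pep 500 nM / SAM 20 uM; 2 h RT; anti-H3K9me1 Ab 0.5 ug/mL + SA donor / anti-rabbit acceptor beads 20 ug/mL each, 10 min; AlphaScreen read.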
# BAZ2B block – BAZ2B (human) inhibition; Q9UIF8; AlphaScreen BAZ2B-H3K14Ac peptide displacement; Potency, µM (titrated, usually from 114 µM), for the others: at the highest dose activity change, negative = inhibition, most hits filed as inhibitors; hit rate 4.4% among 360,000; AID 504333; further: on the % scale 0 is the no-effect control and ±100 the full control effect; nearly all actives have a fitted effect of over 60% in size
#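 BAZ2B (50 nM) with biotin-H3(5-23)K14Ac peptide (50 nM) in PBS pH 7.4, 0.01% Tween-20, preformed 30 min, then compound 30 min at room temperature; top concentration 110uM. AlphaScreen streptavidin donor/nickel chelate acceptor beads (10 ug/mL final), 20 min dark, signal read.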
# JMJD2A Tudor inh – blocks the human JMJD2A Tudor domain. O75164. hit rate 4.4% among 390,000. Potency, µM (series often up to 114 µM), for inactives: at the highest dose activity change, negative = inhibition, actives largely listed as inhibitors. AID 504339. AlphaScreen JMJD2A-Tudor / H3K4me3 peptide binding; further: on the % scale 0 is the no-effect control and ±100 the full control effect; nearly all actives have a fitted effect of over 50% in size
# HP1b binding inh – HP1-beta chromodomain-methylated histone interaction inhibition; P83916; AlphaScreen HP1-beta / biotin-H3K9me3 peptide binding; Potency, µM (top dose mostly 114 µM), for inactives: at the highest dose activity change, negative = inhibition, most hits filed as inhibitors; hit rate 0.56% among 390,000; further: nearly all actives have a fitted effect of over 70% in size
# Target sequence (P83916 whole entry, looked up): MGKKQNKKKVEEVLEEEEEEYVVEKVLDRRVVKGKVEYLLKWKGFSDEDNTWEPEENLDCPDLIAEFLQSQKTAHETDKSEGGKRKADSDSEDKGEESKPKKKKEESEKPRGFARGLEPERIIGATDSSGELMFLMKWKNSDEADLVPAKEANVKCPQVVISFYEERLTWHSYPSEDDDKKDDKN
#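 HP1-beta protein (50 nM final) preincubated 30 min at room temperature with biotinylated H3(1-18)K9me3 peptide (50 nM) in PBS pH 7.4, 0.01% Tween-20, then compound added for 30 min. AlphaScreen streptavidin donor/nickel chelate acceptor beads (10 ug/mL final), 30 min dark, luminescence read.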
# Numbers without * were called inactive; u = inconclusive; x = no result given; [ ] = another dose, or the depositor's remark. An excerpt weighted towards active compounds, which were near 12% of everything screened. The call rests on the fitted dose curve; in most records, active means well fitted curve in the direction sought with a large enough effect; inconclusive means small, poorly fitted or top-dose-only effect, or another doubt; inactive means no such curve, though single readings can be large; an effect the other way counts as inactive or inconclusive. Potency means the concentration at half of the fitted maximal effect.
SMILES,Sfp PPTase inh,G9a block,BAZ2B block,JMJD2A Tudor inh,HP1b binding inh
Cc1ccc(-c2nn(-c3ccccc3)cc2C=C2C(=O)CC(C)(C)CC2=O)cc1,25.1µM*,15.2%[0.0925 µM],u,-32.9%,-5.8%
CC(C)Cn1c(N)c(C(=O)COC(=O)c2cc(-c3ccccc3)nc3ccccc23)c(=O)n(C)c1=O,7.8%,u,-9.0%,-7.0%,30.9%
CCCOc1ccc(C2=NC(c3ccc(F)cc3)=Nc3ccc(OC)cc3N2)cc1,x,-22.8%[59 µM],10µM*,u,1.6%
COc1ccc(OCc2nc3ccc(S(=O)(=O)Nc4ccccc4Cl)cc3[nH]2)cc1,4.7%,-10.9%[59 µM],-18.5%,39.8µM*,-0.4%
O=C(OCC(=O)N1CCOCC1)c1cccc(S(=O)(=O)Nc2ccc(F)cc2)c1,x,14.8%[12.7 µM],-1.0%,-2.0%,40.8%
COc1ccc(CN2CC(=O)N3[C@H]4c5ccccc5OC[C@@H]4[C@H](c4ccccc4)[C@]3(C)C2=O)cc1,x,-1.3%[0.501 µM],-1.3%,-25.2%,14.6%
Cc1cccc(OCc2n[nH]c(=S)o2)c1,11.2%,10µM*,-39.0%,u,12.5%
CCc1sc(-c2cc3ccccc3oc2=O)nc1-c1ccc(C)cc1,x,x,x,139.2%[57.1 µM],184.8%[57 µM]
COc1ccc(C(CC(=O)N2CCCC(C)C2)c2c(OC)cc(OC)c3ccc(=O)oc23)cc1 (stereo not given),-1.8%,-14.6%[59 µM],0.6%,-24.1%,7.6%
Cc1cc(/C=C(\C#N)c2nnc(N3CCOCC3)n2-c2ccccc2)c(C)n1-c1ccccc1,-14.1%,u,50.1µM*,x,x
c1ccc(N2CCN(c3ccccc3)C2c2cccnc2)cc1,-3.4%,u,u,u,-18.1%
COc1ccc(C(CC(=O)N2CCCC(C)C2)c2c(OC)cc(OC)c3c(-c4ccccc4)cc(=O)oc23)cc1 (stereo not given),-14.2%,16.6%[12.7 µM],44.7µM*,44.7µM*,-9.8%
CN(CC(=O)Nc1ccc(Cl)c(C(F)(F)F)c1)C(=O)c1cn2ccccc2n1,x,35.5µM*,u,-13.1%,15.9%
CC(C)C(=O)Nc1ccc(NC(=O)c2ccco2)cn1,2.4%,35.5µM*,u,-7.2%,52.9%
CCC1=NN(C(=O)c2cccc(Br)c2)C(O)(c2ccc(Br)cc2)C1 (stereo not given),-8.5%,25.5%[59 µM],39.8µM*,u,1.8%
COC1=CC(=O)C(C(=O)c2ccccc2)=CC1=O,39.8µM*,x,x,x,x
CCOC(=O)C1CCN(CC(O)COc2ccc(S(=O)(=O)N3CCCC3)cc2[N+](=O)[O-])CC1 (stereo not given),x,-41.3%,1.4%,-12.4%,13.1%
COc1ccc(/C=N/N2CCN(C)CC2)c(OC)c1OC,20.1%,-36.8%,-2.4%,-1.0%,26.1%
Cc1cc(NC(=O)CSc2c(C)[nH]c3ccccc23)no1,-6.6%,50.1µM*,-7.9%,-13.2%,37.3%
Cn1c(O)c(N=Nc2ccc(F)cc2)c2ccccc21,-26.6%,25.1µM*,-2.8%,-31.2%,u
CCCCCC(=O)NNC(=O)Cc1ccc([N+](=O)[O-])cc1,3.7%,-40.3%,7.3%,-9.6%,5.6%
CC(=O)Nc1ccc(NS(=O)(=O)c2ccc(CN3C(=O)c4cccnc4C3=O)cc2)cc1,10.8%,11.7%,79.4µM*,-9.8%,35.3%
C/C(=N\Nc1ccc(Cl)c(C(=O)O)c1)c1ccc[nH]1,10.6%,25.1µM*,u,u,11.2%
Cc1cc(C)c(NC(=O)CSc2ccc(-c3sc(-c4ccccc4)nc3C)nn2)c(C)c1,x,2.7%[59 µM],-4.1%,-16.8%,9.3%
COc1ccccc1C1CCN(C(=O)c2ccc(C(C)(C)C)cc2)CC1,-26.7%,-4.4%[12.7 µM],1.1%,-5.4%,31.5%
COC(=O)CCC(=O)c1ccc(OC)c(Cl)c1,x,-3.8%[2.33 µM],2.9%,x,x
COc1cccc(-c2cc(=O)c3cc(NC(=O)c4ccc(N(C)C)cc4)ccc3[nH]2)c1,4.8%,31.6µM*,79.4µM*,-12.6%,24.2%
Cc1n[nH]c(=O)c2c(NC(=O)COC(=O)c3cccc(OC(F)F)c3)oc(C)c12,x,10µM*,15.3%,-9.7%,44.4%
CSc1ccccc1NC(=O)c1csc(C)c1,3.6%,60.0%,7.4%,1.3%,53.5%
NC(=O)c1c(NC(=O)CN2CCCC2)sc2c1CCCC2,-11.9%,29.7%[12.7 µM],-0.4%,17.8µM*,-0.8%

# High-throughput results from PubChem BioAssay.
